102 molecules from PubChem BioAssay AID777 (Sanford-Burnham Center for Chemical Genomics, 2007) can be followed below.

For orientation: inhibition means the relative decrease from the control value, in per cent.

Screen size: about 96,000 compounds; about 19,000 (20%) were called active.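 Rule for the calls: active = blocking of liver enzyme CYP2C9 beyond about 50% at 5 µM (limit read from the data); inactive = the rest.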 Not all results are given here.

The target of the test is Cytochrome P450 2C9 (Homo sapiens) (UniProt P11712). Briefly: blockers of cytochrome P450 2C9 activity – biochemical, luminescence, ADME assay, primary screen (AID 777). The conditions noted are these: CYP2C9 Supersomes, luciferin-H conversion, at 5 µM, hits give high values.
Cytochrome P450 2C9 (Homo sapiens), sequence (P11712 whole entry, looked up): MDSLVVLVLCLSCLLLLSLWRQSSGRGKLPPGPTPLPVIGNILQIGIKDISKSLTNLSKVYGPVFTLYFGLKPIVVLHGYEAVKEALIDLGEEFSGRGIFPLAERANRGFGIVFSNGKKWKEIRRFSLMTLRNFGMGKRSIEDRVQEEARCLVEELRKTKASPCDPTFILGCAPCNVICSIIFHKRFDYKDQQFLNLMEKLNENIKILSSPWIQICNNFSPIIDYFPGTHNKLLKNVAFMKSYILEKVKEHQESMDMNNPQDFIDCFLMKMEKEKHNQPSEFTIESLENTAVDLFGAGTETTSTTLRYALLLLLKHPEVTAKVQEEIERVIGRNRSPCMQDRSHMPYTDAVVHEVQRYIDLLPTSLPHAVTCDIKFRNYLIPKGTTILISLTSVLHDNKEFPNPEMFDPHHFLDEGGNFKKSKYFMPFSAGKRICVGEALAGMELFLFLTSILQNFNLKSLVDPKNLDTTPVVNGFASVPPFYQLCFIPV
Turning to `O=C(c1ccc2c(c1)OCO2)N1CCN(C(=O)c2ccco2)CC1`, the inhibition was 15.8% (inactive).

In the case of `CCCCc1c(O)nc2n(c1=O)CCS2`, the inhibition is -21.9% (inactive).

Consider `Cc1oc2nc(SCC(=O)Nc3ccc(S(N)(=O)=O)cc3)nc(NC(=O)c3ccccc3)c2c1C`, for which the inhibition was 15% (inactive).

With `O=C(CN(Cc1ccccc1)C(=O)c1ccc2c(c1)OCCO2)NCc1ccc2c(c1)OCO2`, the inhibition is 50.2% (active).

In the case of `O=C(Nc1nnc(-c2ccc(Cl)cc2)o1)c1ccccc1Br`, the inhibition is 26% (inactive).

Regarding `CC(C)Oc1ccc(C(=O)Nc2cc(=O)n(C)c(=O)n2C)cc1`, the inhibition is 10.6% (inactive).

Turning to `Cc1nc2ccccc2c2oc(C(=O)NCC3CCCO3)cc12` (configuration not stated), the inhibition was 0.9% (inactive).

With `Cc1ccc(C(=O)/C=C/c2c(C)nn(-c3ccccc3)c2Cl)cc1`, the inhibition was 90.4% (active).

`CCOC(=O)c1c(C)oc2ccc(OCC(=O)N(CC)CC)cc12`: the inhibition was -13.4% (inactive).

On to `Cc1ccc(-c2csc(N(Cc3ccco3)C(=O)c3cccs3)n2)cc1`, for which the inhibition was 91.6% (active).

As to `CN(c1ccc(C(=O)NCc2ccccn2)cc1)S(C)(=O)=O`, the inhibition was -10.8% (inactive).

Turning to `Clc1ccc(CSc2nnc(/C=C/c3ccccc3)o2)c(Cl)c1`, the inhibition is 49.9% (inactive).

As for `COC(=O)C1CCN(CC(N)=O)CC1`, the inhibition was -11.4% (inactive).

With `CSCCC(NC(=O)c1ccco1)C(=O)OCC(=O)Nc1ncc(Cl)c(C)c1Cl` (configuration not stated), the inhibition was 24.2% (inactive).

In the case of `COc1ccc(/C=C2/S/C(=N/N=C3\CC4CCC3(C)C4(C)C)NC2=O)cc1` (configuration not stated), the inhibition is -0.8% (inactive).

For the molecule `CC(C)CCn1c(CN(C)Cc2ccccc2)nc2c1c(=O)n(C)c(=O)n2C`, the inhibition was 95.6% (active).

For the molecule `O=C(Nc1ccc2nc3n(c(=O)c2c1)CCCCC3)c1ccccc1Cl`, the inhibition is 41.7% (inactive).

Take `COc1ccccc1C(=O)Nc1ccc(NC(=O)c2ccco2)c(C)c1`: the inhibition was -177% (inactive).

For `Cc1cc2[nH]ncc2cc1NC(=S)NC(=O)c1ccccc1`, the inhibition was 97.8% (active).

For `CCOc1cc2[nH]c(=O)n(CCC(=O)NCc3ccc(OC)cc3)c(=O)c2cc1OCC`, the inhibition was -2.1% (inactive).

With `O=C(CN1CCSCC1)N/N=C/c1ccc(F)cc1F`, the inhibition is 7.6% (inactive).

In the case of `COc1cccc(OCC(O)CN2CCN(CCO)CC2)c1` (configuration not stated), the inhibition is -2.9% (inactive).

Take `CCOC(=O)N1CCN(C(=O)Cc2ccc(-n3c(=S)[nH]c4ccccc4c3=O)cc2)CC1`: the inhibition is 11.8% (inactive).

For `CCCSc1nsc(N)n1`, the inhibition was 16.4% (inactive).

In the case of `CC(C)(C)OC(=O)c1c(N)n(CCCN2CCCC2=O)c2nc3ccccc3nc12`, the inhibition was -1.7% (inactive).

On to `CCOC(=O)Cn1c(-c2cccnc2Cl)nc2ccccc21`, for which the inhibition was 10.6% (inactive).

As to `Cc1nn(Cc2ccc(F)cc2)c(C)c1NC(=O)c1noc2c1CCc1ccccc1-2`, the inhibition is -1.9% (inactive).

`Cc1ccc(NS(=O)(=O)c2c(C)[nH]c(=O)[nH]c2=O)cc1C`: the inhibition is 4.6% (inactive).

For the molecule `CCOC(=O)c1ccc(NC(=O)CS(=O)(=O)c2cn(CC)c3ccccc23)cc1`, the inhibition was 20.9% (inactive).

For `O=C(NNS(=O)(=O)c1ccc(Cl)cc1)C1CCN(Cc2ccccc2)CC1`, the inhibition is 16.1% (inactive).

For the molecule `CC(C)C(c1nnnn1C1CCCC1)N1CCN(c2ccccc2F)CC1` (configuration not stated), the inhibition was 8.2% (inactive).

For `COc1cccc2sc(Nc3nc(C)c(C(C)=O)s3)nc12`, the inhibition was 64.5% (active).

For `O=C(CN1CCN(c2ncc(C(F)(F)F)cc2Cl)CC1)Nc1ccc2c(c1)OCO2`, the inhibition is 8.6% (inactive).

Consider `Cc1cc(-c2ccc(/C=N/n3cnnc3)o2)c([N+](=O)[O-])cc1C`, for which the inhibition is 50.5% (active).

As to `COc1ccc(COC(=O)c2n[nH]c3ccccc23)cc1F`, the inhibition is 54.1% (active).

`Cc1ccc(-n2c(SCC(=O)Nc3ccc4c(c3)OCO4)nnc2-c2ccccn2)cc1`: the inhibition is 43% (inactive).

`COCCCNC(=O)COc1cc(C)c(Cl)c(C)c1`: the inhibition is -73.4% (inactive).

For the molecule `CCOC(=O)Cn1c(CN(Cc2ccccc2)Cc2ccccc2)nc2c1c(=O)[nH]c(=O)n2C`, the inhibition is 48.8% (inactive).

Regarding `Cc1ccc(Cn2c(NC(=O)c3ccco3)nc3ccccc32)cc1`, the inhibition is -10.6% (inactive).

As for `Cc1cccc(N2C(=O)c3cccnc3C2=O)c1`, the inhibition is 3.1% (inactive).

Regarding `CCn1c(=O)cc(O)c2ccccc21`, the inhibition is -18.7% (inactive).

With `COc1cccc2c1OCC(C(=O)NCc1ccc(Cl)cc1Cl)=C2`, the inhibition was -17.7% (inactive).

For `CCOC(=O)c1cnn(Cc2ccccc2Cl)c1N`, the inhibition was 22% (inactive).

Consider `CCS(=O)(=O)n1nc(-c2ccc(OC)cc2)nc1SC`, for which the inhibition is 42.2% (inactive).

Take `CC(=O)Nc1ccc(S(=O)(=O)Nc2ccc(N3CCOCC3)c(F)c2)cc1`: the inhibition was 50% (active).

On to `O=C(C1=C(O)C(=O)N(Cc2ccccc2)C1c1ccco1)c1ccco1` (configuration not stated), for which the inhibition is 24% (inactive).

In the case of `COc1cc(OC)c(NC(=O)c2ccc(Br)o2)cc1Cl`, the inhibition was 38.8% (inactive).

As for `O=C1NC(c2cc3c(cc2Cl)OCO3)Oc2ccccc21` (configuration not stated), the inhibition was 26.5% (inactive).

In the case of `CCCCOc1ccc(C(C)(O)CCN2CCOCC2)cc1` (configuration not stated), the inhibition was -4.9% (inactive).

For the molecule `Cc1ccc(S(=O)(=O)N(C)CC(=O)N2CCc3ccccc32)cc1`, the inhibition was -132% (inactive).

Consider `Cc1nc2ncnn2c(C)c1CCC(=O)N1CCN(C(=O)c2ccco2)CC1`, for which the inhibition was -8.6% (inactive).

As for `CCCC(NS(=O)(=O)c1ccc(OC)cc1)C(=O)O` (configuration not stated), the inhibition was 12.5% (inactive).

`COc1ccc(-c2noc(CSc3ccc(C)cc3)n2)cc1`: the inhibition was 52.3% (active).

Regarding `CCOC(=O)c1c(-c2cccc(C)c2)csc1NC(=O)c1c(-c2ccccc2)noc1C`, the inhibition is 26.8% (inactive).

Take `CC(=O)c1cc2c(cc1NC(=O)CN1CCCCCC1)OCO2`: the inhibition was 0.4% (inactive).

Consider `O=C(Cc1c(F)cccc1Cl)N1CCN(C(=O)c2ccco2)CC1`, for which the inhibition was 11.7% (inactive).

On to `CC(=O)Nc1ccc(NC(=O)CSCc2cnn(-c3ccccc3)c2-n2cccc2)cc1`, for which the inhibition is 86.6% (active).

As to `COC(=O)c1ccc(OC(=O)c2nn(C)cc2Cl)c(OC)c1`, the inhibition was 58.9% (active).

Regarding `COC(=O)c1sc2ncccc2c1OCc1ccc(Cl)cc1Cl`, the inhibition is 9.3% (inactive).

`CC1CN(c2cc(=O)n(-c3cccc(Br)c3)c(=O)[nH]2)CC(C)O1` (configuration not stated): the inhibition was -3.4% (inactive).

With `O=C(CN(c1ccc2c(c1)OCCO2)S(=O)(=O)c1ccccc1)Nc1ccc2c(c1)OCO2`, the inhibition was 92.2% (active).

As for `COc1ccccc1NC(=S)NC(=O)C(C)C`, the inhibition was 12.2% (inactive).

Turning to `CCCc1cc(=O)n2[nH]c(SCc3ccccc3)nc2n1`, the inhibition is 43.9% (inactive).

Consider `C/C(=C\C(=O)c1cccnc1)Nc1ccc(C)c(C)c1`, for which the inhibition was 12.9% (inactive).

As to `O=C(c1cnn2ccccc12)N1CCc2ccccc21`, the inhibition is -42.7% (inactive).

In the case of `CCOc1ccc(N(CC(=O)NC2CCCCCC2)S(=O)(=O)c2c(C)[nH]c(=O)[nH]c2=O)cc1`, the inhibition was 1.3% (inactive).

Turning to `O=C(Oc1ccc2c(c1)CCC2)N1CCOCC1`, the inhibition was 0.4% (inactive).

Turning to `CCOC(=O)C1=C(CN2CCc3ccccc32)NC(=O)NC1c1ccc(Cl)cc1` (configuration not stated), the inhibition is 4.7% (inactive).

`O=C(OC1CCOC1=O)c1ccc(-c2nc3ccccc3s2)s1` (configuration not stated): the inhibition is 4.9% (inactive).

For the molecule `COc1ccc(CN2CCn3ncc(C(=O)Nc4ccc(Cl)cc4Cl)c3C2=O)cc1`, the inhibition is 14.3% (inactive).

For `O=C(CCN1C(=O)c2ccccc2C1=O)Nc1ccncc1`, the inhibition is 65.7% (active).

For `CN1c2ccccc2-c2nc3ccccc3n2C1c1ccco1` (configuration not stated), the inhibition was 45.9% (inactive).

Consider `CC(C)OC(=O)C(C#N)c1nc2ccccc2nc1N1CCN(Cc2ccc3c(c2)OCO3)CC1` (configuration not stated), for which the inhibition was 16.9% (inactive).

In the case of `COCCOCCn1cnc2ccccc21`, the inhibition was 0% (inactive).

As to `CCc1cc2c(=O)c(-c3ccon3)c(N)oc2cc1OC`, the inhibition is 0.5% (inactive).

Consider `CCOC(=O)n1c(SCC(=O)N(CC)CC)nc2ccccc21`, for which the inhibition is 30.9% (inactive).

Turning to `COc1ccc(SCc2noc(C(=O)NCC3CCCO3)c2C(=O)O)cc1` (configuration not stated), the inhibition is 20.1% (inactive).

For the molecule `CCOc1ccc(NC(=O)Nc2ccc(N(C)C(C)=O)cc2)cc1`, the inhibition was -6.3% (inactive).

`CCOC(=O)CSc1nnc(NC(=O)c2cccc(S(=O)(=O)N3CCCCC3)c2)s1`: the inhibition is 35.5% (inactive).

Turning to `O=C(c1cccs1)N1CCC(c2nc3ccccc3s2)CC1`, the inhibition is 60.9% (active).

In the case of `CC(=O)N=c1ncn(CC(COC(C)=O)OC(C)=O)c2nc[nH]c12` (configuration not stated), the inhibition is 10.5% (inactive).

With `COCc1[nH][nH]c(=O)c1C=Nc1ccc(F)cc1F`, the inhibition was -10% (inactive).

In the case of `Nc1nnc(C2CCCC2)s1`, the inhibition is 7.5% (inactive).

Regarding `Cc1c(C#N)c(NC(=O)c2ccccc2)n(Cc2ccccc2)c1C`, the inhibition was 60.7% (active).

Consider `O=C(CSc1ncccn1)NC(=O)NCc1ccccc1`, for which the inhibition was 5.8% (inactive).

On to `CCOc1ccc2nc(NC(=O)CSc3nc4c(c(=O)n(C)c(=O)n4C)n3CC)sc2c1`, for which the inhibition is 52.2% (active).

For `Cn1nnnc1SCC(=O)N1CCN(Cc2ccccc2)CC1`, the inhibition is 1.6% (inactive).

In the case of `O=C(CN1CCN(c2ccccn2)CC1)NC1CCCCC1`, the inhibition was 23.5% (inactive).

Regarding `COc1ccccc1N1CCN(CCCCOc2ccc(F)cc2)CC1`, the inhibition was 12% (inactive).

As to `O=C(NCc1ccco1)C1(c2ccc(Cl)cc2)CCCC1`, the inhibition was 58.8% (active).

`O=S(=O)(c1ccc(Br)cc1)c1nc(-c2ccccc2)oc1NCc1cccnc1`: the inhibition is 17.3% (inactive).

For the molecule `COc1ccccc1CSc1nc2ccccc2[nH]1`, the inhibition was 43.6% (inactive).

In the case of `O=S(=O)(NCc1ccccn1)c1ccc(F)cc1`, the inhibition was -1.3% (inactive).

`CCOc1[nH]n(-c2ccc(Cl)cc2)c(=O)c1C=Nc1ccc(O)cc1`: the inhibition was 37% (inactive).

`O=C(Nc1sc2c(c1-c1nc3ccccc3[nH]1)CCCC2)C1CC1`: the inhibition was 40.5% (inactive).

On to `Cn1c(-c2sc3cc(C(F)(F)F)cnc3c2-c2ccccc2)n[nH]c1=S`, for which the inhibition is 51.7% (active).

For the molecule `O=C(Cc1ccc2c(c1)CCCC2)Nc1ccccc1Cl`, the inhibition is 13.7% (inactive).

Consider `CCOC(=O)c1cccc(NC(=O)C2CCCN(S(=O)(=O)c3cnc[nH]3)C2)c1` (configuration not stated), for which the inhibition was 95.6% (active).

As to `Cc1ccc(NC(=O)C2CCCN(S(=O)(=O)c3c(C)noc3C)C2)c(C)c1` (configuration not stated), the inhibition is 8.4% (inactive).

With `COC(=O)c1sccc1-n1cccc1C(=O)C(=O)N1CCCCC1`, the inhibition was 7.3% (inactive).

Take `CCOC(=O)c1ccn(-c2nc(-c3ccco3)cc(C(F)(F)F)n2)n1`: the inhibition was 62% (active).

Regarding `COC(=O)C1=C(N)Oc2cc(C)oc(=O)c2C1c1cccnc1` (configuration not stated), the inhibition was 37.9% (inactive).
